Screening results from PubChem BioAssay.
RORgamma inh = ROR gamma (mouse) transcription inhibition | P51450 | Potency, µM (series often up to 53.6 µM), for inactives: top-dose activity change, negative = inhibition, hits mostly inhibitors | 5.4% of 310,000 active | Drosophila S2 Gal4-RORgamma UAS-luciferase reporter, 20 h; also: potency is read from the fitted curve at half-maximal effect; % is scaled to controls: 0 for no effect and ±100 for the full control effect; nearly all actives have a fitted effect of over 60% in size
Target sequence (P51450 whole entry, looked up, the tested form may be a part): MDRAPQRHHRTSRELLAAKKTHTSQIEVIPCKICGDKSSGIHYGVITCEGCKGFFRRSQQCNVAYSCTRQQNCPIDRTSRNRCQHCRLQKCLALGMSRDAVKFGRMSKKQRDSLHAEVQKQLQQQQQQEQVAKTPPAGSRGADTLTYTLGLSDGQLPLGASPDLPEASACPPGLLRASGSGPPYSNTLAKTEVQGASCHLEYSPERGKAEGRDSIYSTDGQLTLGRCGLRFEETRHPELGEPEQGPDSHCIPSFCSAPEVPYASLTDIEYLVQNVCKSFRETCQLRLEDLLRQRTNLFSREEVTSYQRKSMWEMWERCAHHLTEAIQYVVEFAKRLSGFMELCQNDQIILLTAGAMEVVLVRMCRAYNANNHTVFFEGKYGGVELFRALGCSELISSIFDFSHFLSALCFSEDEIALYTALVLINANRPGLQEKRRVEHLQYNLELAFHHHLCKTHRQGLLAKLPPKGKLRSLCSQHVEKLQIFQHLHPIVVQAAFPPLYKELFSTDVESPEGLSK
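Luciferase reporter read in Schneider cells carrying Gal4-RORγ (mouse) and UAS-Photinus luciferase; cells given compound 1 h before 700 uM copper sulfate induction, then incubated 20 h at ambient temperature.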
BRCA1 expr up = increases BRCA1 expression; 1.1% of 380,000 active; AID 624202; Potency, µM (series often up to 46.1 µM), inactives show at the highest dose activation, actives largely listed as activators; MCF7-BRCA1-FFLuc reporter, luminescence, 48 h; response scale: scaled: vehicle 0%, 10 µM genistein 100%; also: potency is read from the fitted curve at half-maximal effect; nearly all actives have a fitted effect of over 80% in size
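Reporter cells (MCF7, BRCA1 promoter-firefly luciferase) received library compounds across a concentration series for 48 h. End-point luminescence was measured and concentration-effect curves derived after normalization.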
Giardia kill = kills Giardia lamblia | Giardia lamblia trophozoite viability | activity change, % at 7.66 µM, hits read low | 0.15% of 340,000 active; in the data active = activity change below about -80%; inconclusive = between about -30% and that limit;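 also: parasites exposed to compound for two days anaerobically before the ATP read; % is scaled to controls: 0 for no effect and ±100 for the full control effect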
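Viability, read as ATP luminescence: trophozoites at 100 cells/well, compound added, 48 hrs anaerobic at 37 deg C, then 15-30 min room-temperature development before reading.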
p53 reactivation = re-activators of mutant p53 | AID 504706 | H1299 p53-A138V BP100-luciferase reporter, luminescence, 24 h | 0.063% of 320,000 active | Potency, µM (series often up to 92.2 µM), without a hit: at the highest dose activity change, positive = activation, actives largely listed as activators; also: potency is read from the fitted curve at half-maximal effect; % of control where 0% means no effect; nearly all actives have a fitted effect of over 45% in size
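p53-null H1299 cells stably carrying temperature-sensitive p53-A138V and a BP100-luciferase reporter were pinned with compounds (4-point, 1:5 series) and held 24 hrs at 37 deg C. Luminescence was read 10 min after detection reagent.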
ELG1 repair inh = inhibitors of ELG1-dependent DNA repair in HEK293T cells | HEK293T ELG1-luciferase reporter, luminescence, 16 h; DNA damage induced by 5-fluorouridine | Potency, µM (titrated, usually from 46.1 µM), inactives show at the top dose activity change, negative = inhibition, most hits filed as inhibitors | 2.3% of 330,000 active | AID 504467; also: potency is read from the fitted curve at half-maximal effect; % is scaled to controls: 0 for no effect and ±100 for the full control effect; nearly all actives have a fitted effect of over 55% in size
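DMSO vehicle served as the neutral condition. Each well held 2,000 cells given 5-fluorouridine plus compound; after 16 hr at 37 °C/5% CO2, ONE-Glo was added and luciferase measured 30 min later.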
VP16 counter = counter-screen for ROR gamma inhibitors: Gal4-VP16 reporter; 3.5% of 310,000 active; Potency, µM (titrated, usually from 53.6 µM), for the others: top-dose activity, negative = inhibition, actives largely listed as inhibitors; Drosophila S2 Gal4-VP16 UAS-luciferase, luminescence, 20 h;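 also: Gal4-VP16 expression switched on by copper sulfate through the metallothionein promoter; potency is read from the fitted curve at half-maximal effect; % is scaled to controls: 0 for no effect and ±100 for the full control effect; nearly all actives have a fitted effect of over 50% in size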
Active calls of the source: *. Most compounds without a hit are left out; they make up all but 7.6% or so of the library. Unless noted, calls follow the shape of the dose curve; as a rule, active = well fitted curve in the direction sought with a large enough effect; inconclusive = small, poorly fitted or top-dose-only effect, or another doubt; inactive = no such curve, though single readings can be large; an effect the other way counts as inactive or inconclusive.

How did CC(NC(=O)COC(=O)c1ccc(S(=O)(=O)N2CCOCC2)cc1)c1ccccc1 (stereo not drawn) do in these assays?
BRCA1 expr up: -5.5%; Giardia kill: 10.5; p53 reactivation: -0.8%; ELG1 repair inh: 21.9%

What do the screens show for `Cc1ccc(Nc2nc(CSc3nnc(-c4cccnc4)n3-c3ccccc3F)cs2)cc1`?
RORgamma inh: 3.98µM*; BRCA1 expr up: 29.2%; Giardia kill: -4.0; p53 reactivation: 10.7%; ELG1 repair inh: inconclusive; VP16 counter: -9.5%

Results for O=C1NCCCC1C(=O)N/N=C/c1cc([N+](=O)[O-])ccc1O (stereo not drawn) ?
RORgamma inh: -42.3%; BRCA1 expr up: 0.0%; Giardia kill: 9.8; p53 reactivation: 7.2%; ELG1 repair inh: inconclusive; VP16 counter: -9.2%

What do the screens show for `Cc1ccc(C(=O)Nc2ccc(C(=O)O)cc2NC(=O)c2ccc(C)cc2)cc1`?
RORgamma inh: inconclusive; BRCA1 expr up: 31.1%; Giardia kill: inconclusive; p53 reactivation: -6.7%; ELG1 repair inh: inconclusive; VP16 counter: -25.8%

What do the screens show for `O=C(CO)N/N=C/c1c2ccccc2cc2ccccc12`?
RORgamma inh: -14.7%; BRCA1 expr up: -33.1%; Giardia kill: 22.2; p53 reactivation: -6.8%; ELG1 repair inh: 3.7%; VP16 counter: 0.3%

What do the screens show for `CCOC(=O)c1sc2nc(CC(=O)OC)nc(NCc3ccc(F)cc3)c2c1C`?
RORgamma inh: 27.2%; BRCA1 expr up: -66.9%; Giardia kill: 35.6; p53 reactivation: -1.3%; ELG1 repair inh: inconclusive; VP16 counter: -9.3%

How did O=C1c2ccccc2C(=O)C1c1cc2ccccc2cn1 do in these assays?
BRCA1 expr up: -22.0%; Giardia kill: inconclusive

Results for COc1cccc(/C=N/NC(=S)NC2CC3CC2C2C=CCC32)c1O (stereo not drawn) ?
RORgamma inh: 8.91µM*; BRCA1 expr up: 17.6%; Giardia kill: -24.5; p53 reactivation: 7.0%; ELG1 repair inh: inconclusive; VP16 counter: inconclusive

Results for O=C(NNC(=O)c1csc(-c2ccccc2)n1)c1ccccc1 ?
BRCA1 expr up: -24.5%

How did O=C(NNC(=S)Nc1ccccc1)c1ccc2ncccc2c1 do in these assays?
RORgamma inh: -34.7%; BRCA1 expr up: 70.4%; Giardia kill: -13.7; p53 reactivation: -0.4%; ELG1 repair inh: 27.7%; VP16 counter: -10.1%

Results for COCCN(C(=O)COC(=O)/C=C/c1ccc(C)o1)c1c(N)n(Cc2ccccc2)c(=O)[nH]c1=O ?
RORgamma inh: -3.2%; BRCA1 expr up: -18.6%; Giardia kill: 3.6; p53 reactivation: 16.6%; ELG1 repair inh: 5.3%; VP16 counter: -1.6%

Results for CCn1c(SCC(=O)N2CCN(c3ccccc3)CC2)nnc1-c1c[nH]c2ccccc12 ?
RORgamma inh: inconclusive; BRCA1 expr up: -44.3%; Giardia kill: -9.4; p53 reactivation: -3.9%; ELG1 repair inh: 13µM*; VP16 counter: inconclusive

Results for CC1CCCC(NC(=O)C2CCN(S(=O)(=O)c3cccc4nonc34)CC2)C1C (stereo not drawn) ?
RORgamma inh: -0.9%; BRCA1 expr up: 2.2%; Giardia kill: 5.5; p53 reactivation: 3.2%; ELG1 repair inh: inconclusive; VP16 counter: 1.8%

How did Cn1cc(S(=O)(=O)Nc2ccc(OC(F)(F)F)cc2)c(=O)n(C)c1=O do in these assays?
RORgamma inh: 26.3%; BRCA1 expr up: -1.5%; Giardia kill: 3.4; p53 reactivation: -1.3%; ELG1 repair inh: 0.0%; VP16 counter: -11.7%

What do the screens show for `O=C(NC(=S)N1CCN(c2c(Cl)cccc2[N+](=O)[O-])CC1)c1cccs1`?
RORgamma inh: 0.282µM*; BRCA1 expr up: -65.2%; Giardia kill: 27.7; p53 reactivation: -4.4%; ELG1 repair inh: inconclusive; VP16 counter: 0.159µM*

Results for CCC(=O)Nc1ccc(-c2nc3ccccc3c(=O)o2)cc1 ?
RORgamma inh: -91.6%; BRCA1 expr up: 20.7%; Giardia kill: 9.8; p53 reactivation: 2.4%; ELG1 repair inh: 1.3%; VP16 counter: 15.8µM*

What do the screens show for `N#Cc1ccc(-c2ccc(OCC(=O)NCCc3ccccc3)cc2)cc1`?
RORgamma inh: 18.8%; BRCA1 expr up: -20.3%; Giardia kill: 16.9; p53 reactivation: 8.9%; ELG1 repair inh: 1.9%; VP16 counter: inconclusive

Results for N#CSCC(=O)c1cccc2ccccc12 ?
RORgamma inh: 11.2µM*; BRCA1 expr up: -24.7%; Giardia kill: -13.6; p53 reactivation: -5.0%; ELG1 repair inh: -17.2%; VP16 counter: inconclusive

How did CCN(CC1CCCO1)C(=O)c1cc(COc2cc(C)c(Cl)c(C)c2)on1 (stereo not drawn) do in these assays?
RORgamma inh: 4.4%; BRCA1 expr up: 6.31µM*; Giardia kill: 21.7; ELG1 repair inh: inconclusive; VP16 counter: 2.8%

What do the screens show for `CN(CC(=O)Nc1cccc(F)c1)C(=O)C1CCN(S(=O)(=O)c2ccc3c(c2)OCCO3)CC1`?
BRCA1 expr up: -36.6%; Giardia kill: 8.6; p53 reactivation: 0.9%; ELG1 repair inh: -12.2%

Results for Cc1ccc(/C=N/NC(=O)c2ccccn2)s1 ?
RORgamma inh: inconclusive; BRCA1 expr up: 4.2%; Giardia kill: -1.5; p53 reactivation: inconclusive; ELG1 repair inh: inconclusive; VP16 counter: 22.4µM*

What do the screens show for `CC(C)(C)NC(=S)NNC(=O)c1ccccc1Cl`?
RORgamma inh: 0.447µM*; BRCA1 expr up: 1.4%; Giardia kill: 0.7; p53 reactivation: 12.4%; ELG1 repair inh: 8.1%; VP16 counter: 1.41µM*

Results for CCCCn1ccnc1C(=O)c1ccc(S(=O)(=O)N2CCCC2)cc1 ?
RORgamma inh: 3.3%; BRCA1 expr up: 47.9%; Giardia kill: 6.2; p53 reactivation: 3.7%; ELG1 repair inh: inconclusive; VP16 counter: 5.2%

How did CCOc1ccccc1/C=N/n1c(C2CCCCC2)n[nH]c1=S do in these assays?
RORgamma inh: 4.47µM*; BRCA1 expr up: -20.1%; Giardia kill: 7.7; p53 reactivation: 5.4%; ELG1 repair inh: 13.9%; VP16 counter: inconclusive

Results for ClC1(Cl)CC1Cn1cnc2ccccc21 (stereo not drawn) ?
RORgamma inh: -27.6%; BRCA1 expr up: 17.5%; Giardia kill: -9.0; p53 reactivation: -1.9%; ELG1 repair inh: -6.6%; VP16 counter: 7.4%

What do the screens show for `Cc1cc(C)c(NC(=O)CSc2ccc(-c3cccnc3)nn2)c(C)c1`?
RORgamma inh: inconclusive; BRCA1 expr up: 3.7%; Giardia kill: -9.1; p53 reactivation: -2.1%; ELG1 repair inh: -16.1%; VP16 counter: -7.4%

What do the screens show for `CC1(C)CC2CC(C)(CN2C(=O)c2cc(-c3ccccc3O)on2)C1` (stereo not drawn)?
RORgamma inh: 26.2%; BRCA1 expr up: 3.0%; Giardia kill: -27.1; p53 reactivation: 16.4%; ELG1 repair inh: inconclusive; VP16 counter: -0.1%

What do the screens show for `O=C(Cn1cnc2c(oc3nc4c(cc32)CCCC4)c1=O)Nc1ccccc1`?
RORgamma inh: -26.9%; BRCA1 expr up: 15.5%; Giardia kill: 21.2; p53 reactivation: 0.6%; ELG1 repair inh: 15.0%; VP16 counter: -23.1%

What do the screens show for `CCc1ccc(N2CC(C(=O)N/N=C/c3cc([N+](=O)[O-])ccc3O)CC2=O)cc1` (stereo not drawn)?
RORgamma inh: 4.47µM*; BRCA1 expr up: -73.0%; Giardia kill: 19.3; p53 reactivation: 0.1%; ELG1 repair inh: inconclusive; VP16 counter: 10µM*

Results for Cc1c(/C=N/NC(=O)C2(O)c3ccccc3-c3ccccc32)cnn1C ?
RORgamma inh: -22.2%; BRCA1 expr up: -7.5%; Giardia kill: 29.3; p53 reactivation: 4.1%; ELG1 repair inh: 2.1%; VP16 counter: -16.3%
